# Assay results as given in PubChem BioAssay.
# Records with an inconclusive call do not appear. The source made the active and inactive calls.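 The calls were made as follows, unless noted: active = inhibition above 50%, about 3 SD of the validation set; inactive = the rest.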
# Assays:
# [1] = rapamycin-like changes in RPL19A-GFP expression – cell-based, S. cerevisiae, multiplex flow cytometry, primary screen (AID 1862; in the data active = percent of DMSO control GFP below about 86%;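 also: lower values mimic rapamycin by blocking the RPL19A rise seen in DMSO cells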); conditions: S. cerevisiae RPL19A-GFP strain, flow cytometry fluorescence, 3 h; at 10 µM; stronger effect = lower value
# [2] = TOR pathway GLN3 branch reporter MEP2-GFP changes – S. cerevisiae, multiplex flow cytometry, primary screen (AID 1867;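 active = GFP response, as percent of the DMSO control, above the screen-wide mean plus 3 SD, about 139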;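 also: median GFP channel fluorescence of barcode-gated MEP2-GFP cells measured by flow cytometry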); conditions: S. cerevisiae MEP2-GFP strain, 3 h, at 10 µM, stronger effect = higher value, 100% means same as DMSO wells
# [3] = TOR pathway RTG branch CIT2 reporter changes – S. cerevisiae, GFP fusion, multiplex flow cytometry, primary screen (AID 1870;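 active = percent response above a set limit, the screen-wide mean plus 3 SD, cut at about 130% in these data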;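 also: barcoded CIT2-GFP strain pooled with four other GFP strains with rapamycin as positive control; median GFP fluorescence per well over plate mean of DMSO wells so 100% = DMSO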); conditions: S. cerevisiae CIT2-GFP expression, 3 h, at 10 µM, stronger effect = higher value
# [4] = TOR pathway LAP4-GFP level changes – S. cerevisiae, multiplex flow cytometry, primary screen (AID 1873;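 active = GFP signal, as percent of the solvent control, above the screen mean plus 3 SD, about 149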); conditions: S. cerevisiae LAP4-GFP expression, 3 h, at 10 µM, stronger effect = higher value
# [5] = yeast AGP1-GFP level changes, GLN3 branch – cell-based, multiplex flow cytometry, S. cerevisiae, primary screen (AID 1887;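 active = GFP signal above the screen-wide mean plus 3 SD, that is over about 124.5% of the solvent control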;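 also: AGP1-GFP fusion strain of S. cerevisiae within a five-strain barcoded multiplex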); conditions: 3 h, at 10 µM, stronger effect = higher value
# [6] = reduced mouse 2C T cell binding to pMHC/ICAM-1 vesicles – MLPCN validation set, flow cytometry, LFA-1/ICAM-1 modulator project, pilot screen (AID 2523;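 active = response below a set limit, under 55% cells CD8-positive and vesicle-bound, and CD8 cells' 90th-percentile brightness under 279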;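 as to vesicle binding response: mean PE anti-B7-1 fluorescence of CD8+ cells relative to row control; 100% = QL9-loaded vesicles with DMSO vehicle in the same plate row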); conditions: 2C mouse CD8+ T cells, at 7 µM, stronger effect = lower value; double positive events: measured here: CD8+/vesicle+ event percentage
# [7] = target: Integrin beta-1 (Homo sapiens) + Integrin alpha-4 (Homo sapiens) (UniProt P13612+P05556); experiment: alpha4beta1 integrin LIBS antibody binding reduction – U937 cells, HUTS-21 mAb, flow cytometry, validation set, VLA-4 allosteric modulator project, pilot screen (AID 2674); conditions: HUTS-21 LIBS mAb binding, at 6.7 µM, stronger effect = higher value, binding induced by LDV ligand;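 also: antibody binding induced by the VLA-4 ligand LDV present at three times its Kd; 0% = LDV ligand with antibody and no compound and 100% = antibody without LDV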
# Integrin beta-1 (Homo sapiens) + Integrin alpha-4 (Homo sapiens), sequence (P05556 whole entry, looked up): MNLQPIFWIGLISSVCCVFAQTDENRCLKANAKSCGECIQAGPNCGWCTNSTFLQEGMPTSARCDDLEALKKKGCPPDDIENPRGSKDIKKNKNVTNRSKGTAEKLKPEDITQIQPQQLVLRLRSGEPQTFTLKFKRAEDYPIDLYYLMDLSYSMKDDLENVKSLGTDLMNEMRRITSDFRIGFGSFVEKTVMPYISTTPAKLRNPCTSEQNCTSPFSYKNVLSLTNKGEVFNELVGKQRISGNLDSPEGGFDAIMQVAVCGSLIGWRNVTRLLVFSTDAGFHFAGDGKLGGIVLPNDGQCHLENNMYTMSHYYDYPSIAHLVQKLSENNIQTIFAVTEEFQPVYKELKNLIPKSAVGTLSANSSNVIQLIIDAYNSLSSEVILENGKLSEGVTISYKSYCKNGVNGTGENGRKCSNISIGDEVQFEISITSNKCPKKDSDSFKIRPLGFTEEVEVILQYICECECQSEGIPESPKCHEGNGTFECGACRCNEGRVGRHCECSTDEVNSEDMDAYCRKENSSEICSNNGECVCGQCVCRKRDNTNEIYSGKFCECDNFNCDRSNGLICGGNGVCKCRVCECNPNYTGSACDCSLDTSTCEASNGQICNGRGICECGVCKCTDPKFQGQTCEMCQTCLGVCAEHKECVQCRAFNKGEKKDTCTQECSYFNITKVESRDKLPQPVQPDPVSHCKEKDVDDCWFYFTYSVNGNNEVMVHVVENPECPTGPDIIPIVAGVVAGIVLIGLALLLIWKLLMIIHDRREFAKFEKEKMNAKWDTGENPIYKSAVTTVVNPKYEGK
# Integrin beta-1 (Homo sapiens) + Integrin alpha-4 (Homo sapiens), sequence (P13612 whole entry, looked up): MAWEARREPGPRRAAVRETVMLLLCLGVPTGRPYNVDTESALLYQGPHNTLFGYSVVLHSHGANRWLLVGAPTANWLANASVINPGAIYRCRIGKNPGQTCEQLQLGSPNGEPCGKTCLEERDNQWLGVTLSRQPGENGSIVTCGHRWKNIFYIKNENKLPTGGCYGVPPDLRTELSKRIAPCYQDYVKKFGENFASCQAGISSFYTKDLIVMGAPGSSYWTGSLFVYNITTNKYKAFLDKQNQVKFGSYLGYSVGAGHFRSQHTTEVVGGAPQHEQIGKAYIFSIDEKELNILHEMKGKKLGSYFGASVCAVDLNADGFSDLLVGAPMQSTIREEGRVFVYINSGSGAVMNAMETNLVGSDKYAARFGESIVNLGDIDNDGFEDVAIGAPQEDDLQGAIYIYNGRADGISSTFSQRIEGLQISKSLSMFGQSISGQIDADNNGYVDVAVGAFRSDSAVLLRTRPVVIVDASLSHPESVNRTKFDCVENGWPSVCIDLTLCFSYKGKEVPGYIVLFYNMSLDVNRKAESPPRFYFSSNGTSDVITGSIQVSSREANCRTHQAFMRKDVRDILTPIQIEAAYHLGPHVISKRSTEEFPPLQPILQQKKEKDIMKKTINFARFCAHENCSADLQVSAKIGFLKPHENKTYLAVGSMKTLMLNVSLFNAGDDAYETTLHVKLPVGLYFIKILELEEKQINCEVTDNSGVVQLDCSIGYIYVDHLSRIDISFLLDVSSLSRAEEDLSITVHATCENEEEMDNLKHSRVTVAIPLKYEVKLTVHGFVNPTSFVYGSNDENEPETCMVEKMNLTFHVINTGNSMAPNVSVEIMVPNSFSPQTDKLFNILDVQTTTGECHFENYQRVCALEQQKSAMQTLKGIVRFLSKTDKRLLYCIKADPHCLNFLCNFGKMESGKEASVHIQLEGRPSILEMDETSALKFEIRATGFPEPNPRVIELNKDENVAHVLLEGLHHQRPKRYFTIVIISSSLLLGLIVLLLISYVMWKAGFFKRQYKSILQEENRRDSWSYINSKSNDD
# [8] = calorie-restriction mimetic ROS inhibitors, yeast – validation compound set, pilot screen (AID 2706;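 active = superoxide response below 65% of plate, a cut near 3 SD across the whole screen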;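 also: yeast exposed to compound for one week at 30 degrees C before staining; 100% = mean of all compound wells on the same plate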); conditions: S. cerevisiae aging, superoxide DHE fluorescence; at 10 µM; stronger effect = lower value
# [9] = target: Beta-adrenergic receptor kinase 1 (Homo sapiens) (UniProt P25098); experiment: GRK2 binders displacing RNA aptamer, biochemical, validation, human GRK2, bead flow cytometry (AID 488806;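 active = aptamer binding inhibition above 30%, about 3 SD of noise from non-fluorescent compounds; inactive = inhibition at or below 30%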); conditions: bead-bound GRK2, FAM-aptamer displacement, at 10 µM, stronger effect = higher value
# Beta-adrenergic receptor kinase 1 (Homo sapiens), sequence (P25098 whole entry, looked up): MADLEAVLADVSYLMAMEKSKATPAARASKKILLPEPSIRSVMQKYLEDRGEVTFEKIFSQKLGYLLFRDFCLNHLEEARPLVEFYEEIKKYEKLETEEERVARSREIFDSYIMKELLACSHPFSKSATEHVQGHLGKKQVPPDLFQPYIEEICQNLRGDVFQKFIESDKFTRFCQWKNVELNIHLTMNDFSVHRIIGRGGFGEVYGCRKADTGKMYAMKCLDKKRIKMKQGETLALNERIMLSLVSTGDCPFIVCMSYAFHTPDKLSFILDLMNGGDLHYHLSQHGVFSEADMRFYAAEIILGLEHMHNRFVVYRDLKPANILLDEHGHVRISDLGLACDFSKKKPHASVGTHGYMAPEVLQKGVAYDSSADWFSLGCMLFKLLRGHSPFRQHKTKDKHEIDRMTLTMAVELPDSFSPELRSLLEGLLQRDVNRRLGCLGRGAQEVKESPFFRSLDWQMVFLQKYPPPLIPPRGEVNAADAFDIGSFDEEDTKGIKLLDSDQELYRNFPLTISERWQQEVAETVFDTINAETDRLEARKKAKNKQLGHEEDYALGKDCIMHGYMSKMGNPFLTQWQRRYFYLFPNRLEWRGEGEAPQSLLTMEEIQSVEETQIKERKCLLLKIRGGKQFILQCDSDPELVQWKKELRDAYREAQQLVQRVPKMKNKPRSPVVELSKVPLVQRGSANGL
# [10] = target: Beta-2 adrenergic receptor (Homo sapiens) (UniProt P07550); experiment: agonist-induced loss of surface beta2AR – cell-based, FAP fluorogen, flow cytometry, validation set, pilot screen (AID 504459;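 active = percent response above 42, roughly 3 SD of non-fluorescent test compounds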;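 also: agonist-driven loss of surface beta2AR via internalization measured by FAP dye flow cytometry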); conditions: Am2.2-beta2AR cells, at 10 µM, stronger effect = higher value
# Beta-2 adrenergic receptor (Homo sapiens), sequence (P07550 whole entry, looked up): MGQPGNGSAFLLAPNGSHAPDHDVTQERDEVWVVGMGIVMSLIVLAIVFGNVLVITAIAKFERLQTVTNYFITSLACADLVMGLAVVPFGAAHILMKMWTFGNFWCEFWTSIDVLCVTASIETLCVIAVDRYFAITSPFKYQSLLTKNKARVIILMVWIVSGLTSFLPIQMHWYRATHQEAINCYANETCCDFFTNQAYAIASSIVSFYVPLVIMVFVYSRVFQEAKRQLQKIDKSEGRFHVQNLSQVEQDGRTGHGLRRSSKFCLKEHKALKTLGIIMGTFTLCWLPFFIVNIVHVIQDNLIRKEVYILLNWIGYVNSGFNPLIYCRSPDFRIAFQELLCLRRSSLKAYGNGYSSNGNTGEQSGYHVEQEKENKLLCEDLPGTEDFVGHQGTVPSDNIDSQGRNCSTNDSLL
# [11] = target: AP-2 complex subunit beta (Homo sapiens) (UniProt P63010); experiment: beta-arrestin/AP2 interaction blockers – biochemical, validation set, GST-AP2 beads, flow cytometry, pilot screen (AID 504541;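 active = inhibition above 54%, about 3 SD of non-fluorescent compounds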;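 also: AP2 carries R879A mutation and is captured from E. coli lysate; bead-bound FITC arrestin peptide fluorescence measuring arrestin peptide binding to AP2; 0% = DMSO wells and 100% = excess unlabeled arrestin peptide control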); conditions: FITC arrestin peptide, at 10 µM, stronger effect = higher value, AP2 beta2 appendage fragment, R879A mutant
# AP-2 complex subunit beta (Homo sapiens), sequence (P63010 whole entry, looked up, the tested form may be a part, one chain of several): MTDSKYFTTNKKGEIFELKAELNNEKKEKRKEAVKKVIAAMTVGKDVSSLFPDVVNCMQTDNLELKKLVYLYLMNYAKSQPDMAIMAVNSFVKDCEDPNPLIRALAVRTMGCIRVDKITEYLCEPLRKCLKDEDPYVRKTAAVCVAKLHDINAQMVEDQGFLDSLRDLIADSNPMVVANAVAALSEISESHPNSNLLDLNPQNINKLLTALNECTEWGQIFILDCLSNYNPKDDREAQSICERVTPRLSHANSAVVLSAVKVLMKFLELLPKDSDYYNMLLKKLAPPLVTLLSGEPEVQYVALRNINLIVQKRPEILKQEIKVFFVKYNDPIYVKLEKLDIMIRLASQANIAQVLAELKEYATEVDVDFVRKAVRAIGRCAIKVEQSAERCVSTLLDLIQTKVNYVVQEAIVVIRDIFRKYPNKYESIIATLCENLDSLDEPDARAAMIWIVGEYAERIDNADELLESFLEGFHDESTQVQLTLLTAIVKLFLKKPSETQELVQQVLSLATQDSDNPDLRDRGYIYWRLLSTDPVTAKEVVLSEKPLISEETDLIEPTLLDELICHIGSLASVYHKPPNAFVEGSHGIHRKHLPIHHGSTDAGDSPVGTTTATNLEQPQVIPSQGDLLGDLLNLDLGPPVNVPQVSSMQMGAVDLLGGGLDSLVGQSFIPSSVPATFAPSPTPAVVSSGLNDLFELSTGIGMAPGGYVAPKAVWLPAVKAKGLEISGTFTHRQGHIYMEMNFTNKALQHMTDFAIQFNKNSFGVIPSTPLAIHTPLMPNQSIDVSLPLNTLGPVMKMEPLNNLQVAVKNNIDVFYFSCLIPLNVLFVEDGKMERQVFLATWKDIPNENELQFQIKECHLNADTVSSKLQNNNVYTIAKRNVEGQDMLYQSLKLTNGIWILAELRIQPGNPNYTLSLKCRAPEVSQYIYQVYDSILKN
# [12] = cytosolic pH regulators acting via V-ATPase – S. cerevisiae, pHLuorin, HTS validation (AID 504600; in the data active = response above about 15%;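 also: plate controls were DMSO for no effect and reference compound for full effect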); conditions: V-ATPase proton transport, at 10 µM, stronger effect = higher value
# [13] = test system: anti-desmoglein-3 scFv antibody binding to human DSG3; experiment: blockers of pathogenic pemphigus antibody–desmoglein-3 binding – biochemical, validation compound set, bead-based, flow cytometry, pilot screen (AID 588368;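 active = binding below the plate cutoff, the plate median minus 3 SD, with a reading above zero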;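 also: signal is the median channel fluorescence of bead-bound GFP antibody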); conditions: Protein G beads, DSG3-Fc, scFv-GFP binding, at 10 µM, stronger effect = lower value
# [14] = Nile Red efflux blockade in pump-expressing yeast – validation compound set, multiplex, phenotypic, pilot screen (AID 588506;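 active = efflux inhibition above 0.42, the validation set average plus 4 SD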;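 also: Nile Red retained in cells so higher fluorescence means more efflux inhibition; 0 = negative control wells and 1 = enniatin B 25 µM full block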); conditions: S. cerevisiae pump-expressing triplex, Nile Red efflux flow cytometry; at 10 µM; stronger effect = higher value; the pumps come from Candida albicans
# [15] = target: ATP-binding cassette sub-family B member 6 (Homo sapiens) (UniProt Q9NP58); experiment: blockers of ABCB6-driven porphyrin uptake – K562-ABCB6 cells, flow cytometry, validation set, pilot screen (AID 588550;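 active = inhibition above the screen-wide mean plus 3 SD, about 51%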;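 also: 0% = DMSO wells and 100% = benzethonium chloride 70 µM positive control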); conditions: K562-ABCB6 porphyrin accumulation, 1 h, at 10 µM, stronger effect = higher value
# ATP-binding cassette sub-family B member 6 (Homo sapiens), sequence (Q9NP58 whole entry, looked up): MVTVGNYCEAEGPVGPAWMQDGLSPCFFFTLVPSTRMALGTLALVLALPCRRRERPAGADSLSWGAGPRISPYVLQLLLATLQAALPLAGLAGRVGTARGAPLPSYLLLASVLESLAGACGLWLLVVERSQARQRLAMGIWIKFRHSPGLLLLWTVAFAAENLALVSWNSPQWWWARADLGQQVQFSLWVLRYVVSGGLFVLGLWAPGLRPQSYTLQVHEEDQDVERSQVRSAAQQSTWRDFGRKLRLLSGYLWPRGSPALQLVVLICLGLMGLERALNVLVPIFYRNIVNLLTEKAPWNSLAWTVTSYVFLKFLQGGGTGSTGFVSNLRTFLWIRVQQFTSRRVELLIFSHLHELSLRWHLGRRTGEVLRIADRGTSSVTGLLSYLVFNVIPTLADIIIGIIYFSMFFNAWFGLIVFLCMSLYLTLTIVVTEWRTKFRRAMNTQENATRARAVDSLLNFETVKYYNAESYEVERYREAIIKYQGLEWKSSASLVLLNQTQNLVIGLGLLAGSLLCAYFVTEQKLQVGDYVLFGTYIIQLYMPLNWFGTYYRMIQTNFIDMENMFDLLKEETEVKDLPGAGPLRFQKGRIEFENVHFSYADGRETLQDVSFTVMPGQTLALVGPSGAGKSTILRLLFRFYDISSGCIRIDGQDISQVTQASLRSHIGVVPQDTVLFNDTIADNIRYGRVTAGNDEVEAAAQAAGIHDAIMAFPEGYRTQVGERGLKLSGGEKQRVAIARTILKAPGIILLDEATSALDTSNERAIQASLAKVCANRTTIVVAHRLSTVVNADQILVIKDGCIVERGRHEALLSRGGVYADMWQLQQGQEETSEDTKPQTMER
# [16] = AML differentiation inducers, ER-HoxA9 marrow cells – cell-based, GFP/MAC1 double positive, flow cytometry, validation set, primary screen (AID 588685;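 active = differentiation response of at least 50%, scaled between solvent and reference control, from cells with both markers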;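 also: compound exposure lasts four days before antibody staining and flow analysis; 0% = DMSO wells and 100% = 5 µM fulvestrant positive control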); conditions: stronger effect = higher value, normalized: vehicle 0, fulvestrant 100
Structure (SMILES),percent of DMSO control GFP [1],GFP response vs DMSO [2],percent response of DMSO control [3],GFP response vs DMSO [4],"GFP response, % of DMSO [5]",double positive events [6] [%],vesicle binding response [6],inhibition [7],superoxide response (% of plate) [8],aptamer binding inhibition [9],response [10],inhibition [11],response [12],binding (% of control) [13],efflux inhibition (fraction of control) [14],inhibition [15],differentiation response [16]
CCC(=O)Nc1ccc(C(=O)N2CCN(C(=O)c3ccco3)CC2)cc1,101% (inactive),109% (inactive),104% (inactive),101% (inactive),99.7% (inactive),64.9,202% (inactive),4.73% (inactive),101% (inactive),0% (inactive),-11.7% (inactive),0.87% (inactive),-1.11% (inactive),95.5% (inactive),-0.23 (inactive),0% (inactive),7.09% (inactive)
CCn1nc(C(=O)O)c(=O)c2cc3c(cc21)OCO3,103% (inactive),104% (inactive),104% (inactive),90.7% (inactive),98.3% (inactive),55.1,726% (inactive),14.1% (inactive),92.7% (inactive),2% (inactive),-7.41% (inactive),-8.41% (inactive),61.9% (active),98.4% (inactive),-0.1 (inactive),-8% (inactive),13.9% (inactive)
CCC(=O)Oc1ccc(C(=O)Nc2ccc([N+](=O)[O-])cc2)cc1,87.8% (inactive),148% (active),90% (inactive),82.5% (inactive),80.8% (inactive),61.8,195% (inactive),-0.33% (inactive),88.4% (inactive),5% (inactive),4.9% (inactive),15.9% (inactive),-4.69% (inactive),100% (inactive),-0.38 (inactive),14% (inactive),-6.55% (inactive)
CCc1cc(=O)oc2cc(OCc3nn[nH]n3)ccc12,102% (inactive),100% (inactive),96.6% (inactive),96% (inactive),100% (inactive),65.5,174% (inactive),-10.8% (inactive),106% (inactive),5% (inactive),-3.63% (inactive),9.23% (inactive),-0.49% (inactive),103% (inactive),0.02 (inactive),14% (inactive),0.24% (inactive)
CCN(CC)C(=O)N1CCN(C)CC1,101% (inactive),106% (inactive),101% (inactive),101% (inactive),108% (inactive),63.6,158% (inactive),-3.77% (inactive),104% (inactive),-1% (inactive),-0.51% (inactive),7.6% (inactive),0.18% (inactive),103% (inactive),0.72 (active),9% (inactive),-13.3% (inactive)
CC[C@]1(O)CC2CN(CCc3c([nH]c4ccccc34)[C@@](C(=O)OC)(c3cc4c(cc3OC)N(C=O)[C@H]3[C@@](O)(C(=O)OC)[C@H](OC(C)=O)[C@]5(CC)C=CCN6CC[C@]43[C@@H]65)C2)C1 (stereo partly drawn),103% (inactive),98.5% (inactive),101% (inactive),94% (inactive),98.5% (inactive),61.8,204% (inactive),48.7% (inactive),93% (inactive),3% (inactive),23.4% (inactive),-4.62% (inactive),6.03% (inactive),97.2% (inactive),0.12 (inactive),112% (active),4% (inactive)
COc1cc2c(cc1OC)CN(Cc1ccc(C)s1)CC2,102% (inactive),106% (inactive),105% (inactive),88.1% (inactive),98% (inactive),64.1,349% (inactive),-13.9% (inactive),103% (inactive),4% (inactive),-7.1% (inactive),14.8% (inactive),-3% (inactive),101% (inactive),0.05 (inactive),4% (inactive),2.2% (inactive)
O=C(O)[C@@H](O)c1ccccc1,102% (inactive),106% (inactive),102% (inactive),121% (inactive),120% (inactive),62,168% (inactive),16.8% (inactive),97% (inactive),3% (inactive),-22.9% (inactive),10.1% (inactive),-0.22% (inactive),106% (inactive),-0.04 (inactive),3% (inactive),-11.9% (inactive)
COC(=O)CSc1nc2ccc(N)cc2s1,104% (inactive),103% (inactive),104% (inactive),95.3% (inactive),97.8% (inactive),64.4,189% (inactive),-3.57% (inactive),110% (inactive),-1% (inactive),5.1% (inactive),4.01% (inactive),-1.65% (inactive),92% (inactive),0.02 (inactive),-5% (inactive),12% (inactive)
CCc1cccc2c3c([nH]c12)C(CC)(CC(=O)O)OCC3 (stereo not drawn),103% (inactive),106% (inactive),100% (inactive),93.3% (inactive),100% (inactive),61.9,36.2% (inactive),-4.6% (inactive),107% (inactive),1% (inactive),-0.16% (inactive),-11.4% (inactive),1.09% (inactive),86.9% (inactive),-0.26 (inactive),-5% (inactive),3.18% (inactive)
Cc1c(NC(=O)c2cccs2)cccc1[N+](=O)[O-],102% (inactive),103% (inactive),102% (inactive),107% (inactive),99.1% (inactive),67.8,342% (inactive),2.93% (inactive),95.5% (inactive),-4% (inactive),3.73% (inactive),-17.9% (inactive),-1.2% (inactive),104% (inactive),-0.01 (inactive),1% (inactive),18.8% (inactive)
COc1cc(C(=O)Nc2ccc(N(C)C)cc2)c([N+](=O)[O-])cc1OC,100% (inactive),104% (inactive),101% (inactive),104% (inactive),98.6% (inactive),63.5,224% (inactive),-3.57% (inactive),101% (inactive),4% (inactive),-1.8% (inactive),2.96% (inactive),0.28% (inactive),93.2% (inactive),-0.2 (inactive),7% (inactive),4.15% (inactive)
CC(C)(C)n1c(=O)[nH]c2c(c1=O)CCC2,105% (inactive),103% (inactive),98.3% (inactive),113% (inactive),110% (inactive),61.8,205% (inactive),8.25% (inactive),98.5% (inactive),0% (inactive),-17.6% (inactive),66.2% (active),7.46% (inactive),100% (inactive),0.08 (inactive),-3% (inactive),-12.9% (inactive)
CC(C(=O)O)c1ccc(-c2ccccc2)c(F)c1 (stereo not drawn),94.8% (inactive),104% (inactive),76.8% (inactive),128% (inactive),84.8% (inactive),66.4,1320% (inactive),1.62% (inactive),106% (inactive),-1% (inactive),-7.02% (inactive),-9.46% (inactive),-1.04% (inactive),103% (inactive),0.05 (inactive),1% (inactive),0.24% (inactive)
NS(=O)(=O)c1ccc(CCNC(=O)C2CCCN2C(=O)OCc2ccccc2)cc1 (stereo not drawn),97.2% (inactive),109% (inactive),112% (inactive),77.6% (inactive),103% (inactive),52.2,214% (inactive),1.61% (inactive),110% (inactive),-8% (inactive),-16.9% (inactive),-5.77% (inactive),2.16% (inactive),104% (inactive),0.19 (inactive),11% (inactive),3.28% (inactive)
COC(=O)C1=C(C)NC(C)=C([N+](=O)[O-])C1c1ccccc1C(F)(F)F (stereo not drawn),101% (inactive),110% (inactive),98.6% (inactive),97% (inactive),105% (inactive),58.2,160% (inactive),9.63% (inactive),102% (inactive),0% (inactive),4.56% (inactive),-3.68% (inactive),3.77% (inactive),106% (inactive),-0.3 (inactive),4% (inactive),-7.5% (inactive)
Cc1ccc(-c2nn(-c3cccc(F)c3)cc2CN2CCN(c3ccccn3)CC2)o1,101% (inactive),107% (inactive),92% (inactive),123% (inactive),101% (inactive),54.2,2920% (inactive),0.94% (inactive),95.7% (inactive),5% (inactive),25.4% (inactive),5.48% (inactive),-6.07% (inactive),101% (inactive),0.37 (inactive),12% (inactive),-23.2% (inactive)
CN1CCCN(C(c2ccccc2)c2ccc(Cl)cc2)CC1 (stereo not drawn),97.1% (inactive),102% (inactive),103% (inactive),123% (inactive),120% (inactive),54.6,171% (inactive),39.8% (inactive),107% (inactive),-14% (inactive),29.3% (inactive),-13.9% (inactive),-5.79% (inactive),107% (inactive),0.04 (inactive),2% (inactive),-7.94% (inactive)
CC(=O)NC(Cc1ccccc1)C(=O)OCC(=O)c1ccccc1 (stereo not drawn),96% (inactive),102% (inactive),88.6% (inactive),106% (inactive),100% (inactive),65.2,144% (inactive),9.1% (inactive),111% (inactive),3% (inactive),-9.61% (inactive),9.32% (inactive),3.98% (inactive),105% (inactive),0 (inactive),6% (inactive),-21.7% (inactive)
